These results are taken from PubChem BioAssay AID2506 (National Center for Advancing Translational Sciences (NCATS), 2010).

Values joined by “and” are separate entries in the source; they are usually repeats but may differ in a detail not shown here. Identical values can stand only once. A number with no mark means an inactive call. Calls come from the whole dose curve; as a rule, active = well fitted curve in the direction sought with a large enough effect; inactive = no such curve, though single readings can be large or run the other way.

For the assay, the system named is 4-diphosphocytidyl-2-C-methyl-D-erythritol kinase IspE (bacterial, species not stated). As to the kind of experiment: Confirmatory Assay for Inhibitors of Human Galactokinase (GALK): CDP-Me assay counterscreen for probe SAR. As to conditions: Kinase-Glo ATP luminescence, 1 h. The text has this:
NIH Molecular Libraries Probe Production Centers Network [MLPCN] NIH Chemical Genomics Center [NCGC] MLPCN Grant: R03 MH085689-01 Assay Submitter (PI): Kent Lai (University of Utah School of Medicine, 50 N Mario Capecchi Drive, Salt Lake City, UT 84132) NCGC Assay Overview The GHMP kinase family is a unique class of important enzymes that plays an essential role in many metabolic processes. It contains more than 170 protein members among which are the galactokinase (GALK) and the CMK enzymes. GALK plays a crucial role in galactose processing and is a potential therapeutic target for Classic Galactosemia (OMIM: 230400). CMK is involved for the non-mevalonate synthesis of isoprenoids precursors and natural products like sterols or ubiquinones which are important to many biological functions. Although the sequence identity between GALK and CMK is low, the three-dimensional structures and active sites are highly similar. Therefore to determine the validity and selectivity of an active compound observed in the GALK qHTS screen (AID: 1868), a bioluminescent counter-screen targeting bacterial CMK was developed. In addition, because the mevalonate independent synthesis of isoprenoids are more prevalent in opportunistic pathogens such as bacteria, CMK is a potential novel therapeutic target where selective inhibitors could be used to determine potential antibacterial effects. The CMK (provided by Kent Lai) was assayed using ATP and 4-diphosphocytidyl-2-C-methyl-D-erythritol (CDP-ME; Echelon, cat# I-M052) as substrates. Promega Kinase-Glo Plus (cat# V3774) technology was used to detect the residual ATP following kinetic reaction. Briefly, the Kinase-Glo Plus contains Ultra-Glo [5] luciferase and D-luciferin which generates a bioluminescence signal from the remaining ATP.
NCGC Assay Protocol Summary: Three uL/well of substrate solution (15 uM ATP, 30 uM CDP-ME, 20 mM HEPES pH8.0, 5 mM MgCl2, 40 mM KCl, 1 mM DTT, 0.01% BSA final concentration) was dispensed into 1536-well, assay plates (Greiner, solid white medium-binding plates) with Aurora Discovery BioRAPTR Flying Reagent Dispenser (FRD; Beckton-Dickenson). Compound and control solutions (23 nL) were transferred to the assay plate using the Kalypsys 1536-pin tool. One uL/well enzyme solution (0.25 ug/mL CDP-Me kinase, 20 mM HEPES pH8.0, 5 mM MgCl2, 40 mM KCl, 1 mM DTT, 0.01% BSA final concentration) was then added using the FRD yielding a total kinase reaction volume of 4 uL/ well. After 1 hour of room temperature incubation, 4 uL Kinase-Glo Plus reagent was added for a final assay volume of 8 uL/well. After 1 min, luminescence was detected with the ViewLux plate reader (Perkin Elmer, Waltham, MA) using a 1 sec exposure time and 2x binning settings.
Take `O=C1CCCC2=C1C1(CCCCC1)N=C(Nc1nc3ccccc3o1)N2`: the max response was -0.522%. On to `CC1(C)CC(=O)C2=C(C1)NC(Nc1nc3ccccc3o1)=NC2c1cccnc1` (stereo not drawn), for which the max response is 1.01%. `CC1(C)CC(=O)C2=C(C1)NC(Nc1nc3ccccc3o1)=NC2c1cccc(Cl)c1` (stereo not drawn): the max response was 2.44%.

For `O=C1CCCC2=C1C(c1ccc(Cl)cc1)N=C(Nc1nc3ccccc3o1)N2` (stereo not drawn), the max response was 0.739%. With `O=C1CCC2=C1C(c1ccccc1Cl)N=C(Nc1nc3ccccc3o1)N2` (stereo not drawn), the max response was -0.401%. Then `Cn1c(NC2=NC3(CCCC3)C3=C(CCCC3=O)N2)nc2ccccc21`, with 5.48%; and `CC1CCC2(C1)N=C(Nc1nc3ccccc3o1)NC1=C2C(=O)CCC1` (stereo not drawn), with 2.87%; and `Cc1ccc(C2N=C(Nc3nc4ccccc4o3)NC3=C2C(=O)CC(C)(C)C3)cc1` (stereo not drawn), with 2.37%.

`COc1ccc(C2N=C(Nc3nc4ccccc4o3)NC3=C2C(=O)CC(C)(C)C3)cc1` (stereo not drawn): the max response is 1.84%. Under `O=C1CCCC2=C1C1(CCCOC1)N=C(Nc1nc3ccccc3o1)N2` (stereo not drawn) stands 3.35%. Turning to `O=C1CC(c2ccccc2)CC2=C1C1(CCCCC1)N=C(Nc1nc3ccccc3o1)N2` (stereo not drawn), the max response is 5.2%. For the compound `O=C1CCCC2=C1C1(CCCC1)N=C(Nc1nc3cc(-c4ccccc4)ccc3o1)N2`, the max response is -2.69%. In the case of `O=C1CCCC2=C1C(c1ccccc1Cl)N=C(Nc1nc3ccccc3o1)N2` (stereo not drawn), the max response is -2.1%.

Regarding `CC1(C)CC(=O)C2=C(C1)NC(Nc1nc3ccccc3o1)=NC2c1ccccc1Cl` (stereo not drawn), the max response is 1.88%. For the compound `Cc1ccc2nc(NC3=NC4(CCCC4)C4=C(CCCC4=O)N3)oc2c1`, the max response was 7.12%. On to `O=C1CCCC2=C1C1(CCCC1)N=C(Nc1nc3cc4ccccc4cc3o1)N2`, for which the max response was 5.94%.

As for `O=C1CCCC2=C1C1(CCSC1)N=C(Nc1nc3ccccc3o1)N2` (stereo not drawn), the max response is -0.317%. With `O=C1CCCC2=C1C1(CCCC1)N=C(Nc1nc3cc(Br)ccc3o1)N2`, the max response was 5.8%. Then `O=C1CCCC2=C1C1(CCSCC1)N=C(Nc1nc3ccccc3o1)N2`, with -0.443%. Then `O=C1CCCC2=C1C1(CCCC1)N=C(Nc1nc3ccccc3n1Cc1ccccc1)N2`, with 4.95%. On to `O=C1CCCC2=C1C1(CCC1)N=C(Nc1nc3ccccc3o1)N2`, for which the max response was 4.72%.

Regarding `CC1(C)CC(=O)C2=C(C1)NC(Nc1nc3ccccc3o1)=NC2c1cccc(O)c1` (stereo not drawn), the max response is 1.58%. Regarding `O=C1CCCC2=C1C1(CCOCC1)N=C(Nc1nc3ccccc3o1)N2`, the max response is 4.63%.

Turning to `O=C1CCC2=C1C1(CCCC1)N=C(Nc1nc3ccccc3o1)N2`, the max response was 2.86%.

As to `CC1(C)N=C(Nc2nc3ccccc3o2)NC2=C1C(=O)CCC2`, the max response is 3.59%. In the case of `CCC1CCC2(C1)N=C(Nc1nc3ccccc3o1)NC1=C2C(=O)CCC1` (stereo not drawn), the max response was 0.524% [middle of 5 runs]. Under `CC1(C)CC(=O)C2=C(C1)NC(Nc1nc3ccccc3o1)=NC2c1ccccc1` (stereo not drawn) stands 1.82%; under `Cc1nc(Nc2nc3ccccc3o2)nc2c1C(=O)CC(C)(C)C2`, -1.17%; under `COc1ccccc1C1N=C(Nc2nc3ccccc3o2)NC2=C1C(=O)CC(C)(C)C2` (stereo not drawn), 1.66%. Then `CC1(C)CC(=O)C2=C(C1)NC(Nc1nc3ccccc3o1)=NC2c1cccc(F)c1` (stereo not drawn), with 2.59%; and `COc1cccc(C2N=C(Nc3nc4ccccc4o3)NC3=C2C(=O)CC(C)(C)C3)c1` (stereo not drawn), with 0.986%; and `O=C1CCCC2=C1C1(CCCC1)N=C(Nc1nc3ccccc3o1)N2`, with 4.68% and -2.85%.

With `O=C1CCCC2=C1C1(CCS(=O)(=O)C1)N=C(Nc1nc3ccccc3o1)N2` (stereo not drawn), the max response was -0.863%. Consider `O=C1CCCC2=C1[C@@]1(CCC(c3ccccc3)C1)N=C(Nc1nc3ccccc3o1)N2` (stereo partly drawn), for which the max response was 3.98%. For `O=C1CC(c2ccccc2)CC2=C1C1(CCCC1)N=C(Nc1nc3ccccc3o1)N2` (stereo not drawn), the max response is 3.59%.

Turning to `Cc1ccc2oc(NC3=NC4(CCCC4)C4=C(CCCC4=O)N3)nc2c1`, the max response is 5.2%. As for `CC1(C)CC(=O)C2=C(C1)NC(Nc1nc3ccccc3o1)=NC21CCCC1`, the max response is -5.27%. Then `O=C1CCCC2=C1C1(CCCC1)N=C(Nc1nc3cc(Cl)ccc3o1)N2`, with 3.11%.
